Compounds with a hit are over-represented: about 12% of the library has one in this group of screens.
SARS PLpro yeast – blocks SARS-CoV papain-like protease in a yeast assay | S. cerevisiae expressing SARS-CoV PLpro, growth rescue | Potency, µM (titrated, usually from 32.9 µM), for the others: at the highest dose activity, positive = growth rescue, hits mostly activators | 0.19% of 330,000 active | AID 485353; calls by dose curve; note: 0% is about no effect; nearly all actives have a fitted effect of over 55% in size
HCV inhibitor – blocks hepatitis C virus; Huh7.5.1 HCVcc-Cre infection, luciferase reporter, 44 h; Potency, µM (top dose mostly 41.8 µM), without a hit: at the highest dose activity change, negative = inhibition, actives largely listed as inhibitors; 3.4% of 340,000 active; AID 651820; note: % is set by controls: 0 for no effect and ±100 for the full control effect
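Cells seeded at 1,000/well and cultured 4 h, then compounds added followed by HCVcc-Cre virus (~0.5 moi). After 44 h further culture, luciferase substrate was added, plates held 15 min at room temperature, and luminescence read for 15 sec.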
NS1 function inh – inhibitors of influenza NS1 protein function; Potency, µM (highest dose often 46.1 µM), for the others: at the highest dose activity, positive = more growth; 0.4% of 270,000 active; calls by dose curve; note: actives are rising curves; nearly all actives have a fitted effect of over 50% in size
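Read-out: OD600 growth recovery of NS1-expressing budding yeast. Cells grown overnight at 30C in -URA glucose medium, washed, resuspended and diluted 1:100 in 2% galactose assay medium, pH 6.0. Same strain lacking NS1 served as positive control.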
AMA1-RON2 inh – AMA1-RON2 (P. falciparum) interaction inhibition; 0.2% of 360,000 active; AlphaScreen AMA1-biotinylated RON2 peptide binding; Potency, µM (series often up to 58.2 µM), without a hit: at the top dose activity change, negative = inhibition, hits mostly inhibitors; AID 720542;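 note: 0% = vehicle wells and -100% = peptide control; nearly all actives have a fitted effect of over 45% in size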
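AMA1 (3D7) with his tag at 25 nM final met compounds first, then biotinylated RON2 peptide at 25 nM; detection used donor plus acceptor beads, 10 µg/mL apiece, read by AlphaScreen after 30 min at room temperature.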
Pf growth 96h – inhibits malaria parasite growth, 96 h. P. falciparum luciferase reporter growth, 96 h. Potency, µM (titrated, usually from 28.7 µM), for the others: at the highest dose activity change, negative = inhibition, hits mostly inhibitors. 6.9% of 320,000 active; note: % is set by controls: 0 for no effect and ±100 for the full control effect
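Two parasite generations (96 h, 37 C, 5% CO2) of compound exposure in infected erythrocytes (0.05% parasitemia, 2% hematocrit). Luciferase-reporter P. falciparum; decreased luminescence indicates inhibited growth, aimed at apicoplast-acting delayed death.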
Pf growth 48h – inhibits P. falciparum growth in the first generation, 48 h | Potency, µM (series often up to 28.7 µM), without a hit: at the highest dose activity change, negative = inhibition, actives largely listed as inhibitors | AID 504832 | 5.9% of 310,000 active | P. falciparum luciferase growth in erythrocytes, 48 h; note: % is set by controls: 0 for no effect and ±100 for the full control effect
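Cell-based growth assay: transgenic P. falciparum expressing firefly luciferase, cultured in red cells within RPMI 1640 containing 0.5% w/v Albumax, 24 mM bicarbonate and gentamycin. A drop in luciferase activity indicates inhibition.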
The depositor's hits bear a star; [ ] = dose if it differs, or a comment. Unless noted, calls come from the whole dose curve; as a rule, active = well fitted curve in the direction sought with a large enough effect; inconclusive = small, poorly fitted or top-dose-only effect, or another doubt; inactive = no such curve, though single readings can be large; an effect the other way counts as inactive or inconclusive. Potency is the fitted concentration of half-maximal effect.

O=C(CSc1nc2ccccc2[nH]1)NCc1ccc2c(c1)OCO2 was read as SARS PLpro yeast -4%, HCV inhibitor -2%, NS1 function inh 4%, AMA1-RON2 inh -15%, Pf growth 96h 4.1µM* and Pf growth 48h 16%.
`Cc1ccc(-n2nc3c(c2NC(=O)C(C)C)CS(=O)(=O)C3)c(C)c1` gave SARS PLpro yeast -2%, HCV inhibitor 12%, NS1 function inh 7%, AMA1-RON2 inh 1%, Pf growth 96h inconclusive and Pf growth 48h 0.015µM*.
Cn1c(NC(=O)c2ccccc2NC(=O)C(C)(C)C)nc2ccccc21 was read as SARS PLpro yeast -18%, HCV inhibitor 7.1µM*, NS1 function inh -87%, AMA1-RON2 inh 126%, Pf growth 96h inconclusive and Pf growth 48h inconclusive.
For CCCCOc1ncnc2c1[nH]c1ccc(C)cc12 the results were SARS PLpro yeast -1%, HCV inhibitor -75%, NS1 function inh -7%, AMA1-RON2 inh -1%, Pf growth 96h 337% and Pf growth 48h 203%.
Screening CC/C(C)=N/Nc1nc2c(c(=O)[nH]c(=O)n2C)n1Cc1ccccc1 returned SARS PLpro yeast -3%, HCV inhibitor -20%, NS1 function inh 7%, AMA1-RON2 inh 46%, Pf growth 96h inconclusive and Pf growth 48h inconclusive.
For CCOc1ccc(N(CC(=O)NC2CCCC(C)C2C)S(=O)(=O)c2c(C)noc2C)cc1 (stereo unspecified) the results were SARS PLpro yeast -8%, HCV inhibitor 0%, NS1 function inh -2%, AMA1-RON2 inh 7%, Pf growth 96h inconclusive and Pf growth 48h 0%.
Screening CC(C)NS(=O)(=O)c1ccc(CCC(=O)Nc2cc(Cl)ccc2Oc2ccccc2)cc1 returned SARS PLpro yeast 11%, HCV inhibitor 6.3µM*, NS1 function inh 10%, AMA1-RON2 inh -11% and Pf growth 96h inconclusive.
COc1ccc(CNC(=O)COC(=O)CO/N=C(\C)c2ccc3c(c2)OCO3)cc1 was read as HCV inhibitor 16%, AMA1-RON2 inh -1%, Pf growth 96h 54% and Pf growth 48h -3%.
`Cc1cccc(/C=N/NC(=O)c2cc(C3CC3)nc3ccccc23)n1` gave SARS PLpro yeast -2%, HCV inhibitor -10%, NS1 function inh -10%, AMA1-RON2 inh 105%, Pf growth 96h 20% and Pf growth 48h 7%.
`N#Cc1ccc(Sc2ccccn2)c([N+](=O)[O-])c1` gave SARS PLpro yeast -1%, HCV inhibitor 20%, NS1 function inh 0%, AMA1-RON2 inh 1%, Pf growth 96h 20% and Pf growth 48h -8%.
`O=C(O)CC1S/C(=N/N=C/C=C/c2ccccc2)NC1=O` (stereo unspecified) gave SARS PLpro yeast 2%, HCV inhibitor 12%, NS1 function inh 0%, AMA1-RON2 inh 32%, Pf growth 96h 16% and Pf growth 48h -5%.
For Cc1cc2nc(C3CCN(CC4COc5ccccc5O4)CC3)[nH]c2cc1C (stereo unspecified) the results were SARS PLpro yeast 1%, HCV inhibitor inconclusive, NS1 function inh 0%, AMA1-RON2 inh -13%, Pf growth 96h 6% and Pf growth 48h 13µM*.
Screening COc1ccc(S(=O)(=O)Nc2ccccc2-c2nc3ccccc3[nH]c2=O)cc1 returned SARS PLpro yeast 9%, HCV inhibitor inconclusive, NS1 function inh 5%, AMA1-RON2 inh 8%, Pf growth 96h 4% and Pf growth 48h 6%.
For Fc1cnc(N2CCN(c3ccccc3)CC2)nc1N1CCN(c2ccccc2)CC1 the results were SARS PLpro yeast -9%, HCV inhibitor inconclusive, NS1 function inh 18%, AMA1-RON2 inh -14%, Pf growth 96h 0% and Pf growth 48h 13µM*.
`COc1cccc(C(=O)Nc2sc3c(c2C(=O)O)CCCC3)c1` gave SARS PLpro yeast -4%, HCV inhibitor 13µM*, NS1 function inh -24%, AMA1-RON2 inh 0%, Pf growth 96h 59% and Pf growth 48h 29%.
For CCN(C(=O)Cn1c(=O)n(-c2cc(OC)c(OC)c(OC)c2)c(=O)c2ccccc21)c1cccc(C)c1 the results were SARS PLpro yeast -6%, HCV inhibitor 14%, AMA1-RON2 inh 2%, Pf growth 96h -28% and Pf growth 48h -20%.
For Cc1ccc(OCc2cc(C(=O)NCC3COCCO3)no2)cc1C (stereo unspecified) the results were SARS PLpro yeast -4%, HCV inhibitor 15%, NS1 function inh 0%, AMA1-RON2 inh 0%, Pf growth 96h 10µM* and Pf growth 48h -6%.
Cc1csc(NC(=O)c2ccc(C)c(S(=O)(=O)N3CCCCC3)c2)n1 was read as SARS PLpro yeast -1%, HCV inhibitor -27%, NS1 function inh -4%, AMA1-RON2 inh -12%, Pf growth 96h 4.1µM* and Pf growth 48h 3.3µM*.
For COc1ccc(CCNCC(O)Cn2c3ccccc3c3ccccc32)cc1OC (stereo unspecified) the results were SARS PLpro yeast -2%, HCV inhibitor 11µM*, AMA1-RON2 inh -9%, Pf growth 96h inconclusive and Pf growth 48h inconclusive.
`O=S(=O)(/N=C(/Nc1ccccc1)c1ccccc1O)c1ccccc1` gave SARS PLpro yeast 1%, HCV inhibitor 13%, NS1 function inh -4%, AMA1-RON2 inh 0%, Pf growth 96h 11% and Pf growth 48h inconclusive.
Cc1cccc(OCCn2c(=S)[nH]c3ccccc32)c1 was read as SARS PLpro yeast -20%, HCV inhibitor -17%, NS1 function inh -15%, AMA1-RON2 inh 5%, Pf growth 96h 13µM* and Pf growth 48h inconclusive.
Screening Cc1sc2ncnc(SCC(=O)NC(=O)c3cccn3C)c2c1C returned SARS PLpro yeast 1%, HCV inhibitor inconclusive, AMA1-RON2 inh 22%, Pf growth 96h 21% and Pf growth 48h 0%.
